# Only a selection was taken, and the strongest signals are over-represented in it overall.
# Key:
# Assay in all cases: glycan array binding signal (z-score within array); higher = stronger binding
# Settings in all cases: glycan notation: IUPAC condensed, linker removed
# [1] = biological target: Fuc(a1-2)Gal
# Procedure, shortened: (§1)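 From the Consortium for Functional Glycomics database, 3228 arrays were curated, keeping only those whose protein sequence was available. Binding is given as a within-array Z-score averaged across arrays sharing a protein sequence and across linkers. Negative Z-scores can be read as non-binding.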
# [2] = biological target: Fuc(a1-2)Gal(b1-4)GlcNAc(b1-3)Gal(b1-4)GlcNAc
# Procedure, shortened: as §1
# [3] = biological target: Fuc(a1-2)Gal(b1-4)[Fuc(a1-3)]GlcNAc
# Procedure, shortened: as §1
# [4] = biological target: Fuc(a1-2)Gal(b1-4)[Fuc(a1-3)]GlcNAc(b1-3)Gal(b1-4)[Fuc(a1-3)]GlcNAc
# Procedure, shortened: as §1
# [5] = biological target: Fuc(a1-2)[Gal(a1-3)]Gal(b1-4)[Fuc(a1-3)]GlcNAc
# Procedure, shortened: as §1
# [6] = biological target: Fuc(a1-2)[GalNAc(a1-4)]Gal(b1-4)GlcNAc
# Procedure, shortened: as §1
# [7] = biological target: Fuc(a1-3)[Gal(b1-4)]GlcNAc(b1-4)Gal(b1-4)[Fuc(a1-3)]GlcNAc
# Procedure, shortened: as §1
# [8] = biological target: Gal(a1-3)Gal
# Procedure, shortened: as §1
# [9] = biological target: Gal(a1-3)Gal(b1-4)[Fuc(a1-3)]GlcNAc
# Procedure, shortened: as §1
# [10] = biological target: Gal(a1-4)Gal(b1-4)GlcNAc
# Procedure, shortened: as §1
# [11] = biological target: Gal(b1-3)GlcNAc(b1-3)Gal(b1-3)GlcNAc
# Procedure, shortened: as §1
# [12] = biological target: Gal(b1-3)GlcNAc(b1-3)Gal(b1-4)GlcNAc
# Procedure, shortened: as §1
# [13] = biological target: Gal(b1-3)[Fuc(a1-4)]GlcNAc(b1-3)Gal(b1-4)GlcNAc
# Procedure, shortened: as §1
# [14] = biological target: Gal(b1-4)GlcNAc(b1-3)[Gal(b1-4)GlcNAc(b1-6)]GalNAc
# Procedure, shortened: as §1
# [15] = biological target: Gal(b1-4)GlcNAc(b1-6)Gal(b1-4)GlcNAc(b1-6)GalNAc
# Procedure, shortened: as §1
# [16] = biological target: Gal(b1-4)GlcNAc(b1-6)GalNAc
# Procedure, shortened: as §1
# [17] = biological target: GalNAc(b1-3)GalNAc
# Procedure, shortened: as §1
# [18] = biological target: GlcNAc(b1-3)[GlcNAc(b1-6)]Gal(b1-4)GlcNAc
# Procedure, shortened: as §1
# [19] = biological target: Man(a1-2)Man(a1-2)Man(a1-3)Man
# Procedure, shortened: as §1
# [20] = biological target: Neu5Ac(a2-3)Gal
# Procedure, shortened: as §1
# [21] = biological target: Neu5Ac(a2-3)Gal(b1-3)[Fuc(a1-4)]GlcNAc(b1-3)Gal(b1-4)[Fuc(a1-3)]GlcNAc
# Procedure, shortened: as §1
# [22] = biological target: Neu5Ac(a2-3)Gal(b1-4)GlcNAc(b1-6)[Gal(b1-3)]GalNAc
# Procedure, shortened: as §1
# [23] = biological target: Neu5Ac(a2-3)Gal(b1-4)[Fuc(a1-3)]GlcNAc
# Procedure, shortened: as §1
# [24] = biological target: Neu5Ac(a2-8)Neu5Ac(a2-8)Neu5Ac(a2-3)Gal(b1-4)Glc
# Procedure, shortened: as §1
# [25] = biological target: Neu5Gc(a2-6)Gal(b1-4)GlcNAc
# Procedure, shortened: as §1
# [26] = biological target: Fuc(a1-2)Gal(b1-3)GlcNAc
# Procedure, shortened: as §1
# [27] = biological target: Fuc(a1-2)[Gal(a1-3)]Gal
# Procedure, shortened: as §1
# [28] = biological target: Gal(a1-3)Gal(b1-3)GlcNAc
# Procedure, shortened: as §1
# [29] = biological target: Gal(a1-3)Gal(b1-4)Glc
# Procedure, shortened: as §1
# [30] = biological target: Gal(a1-6)Glc
# Procedure, shortened: as §1
# [31] = biological target: Gal(b1-3)Gal(b1-4)GlcNAc
# Procedure, shortened: as §1
# [32] = biological target: Gal(b1-3)GlcNAc(b1-3)Gal(b1-4)Glc
# Procedure, shortened: as §1
# [33] = biological target: Gal(b1-3)[Fuc(a1-4)]GlcNAc
# Procedure, shortened: as §1
# [34] = biological target: Gal(b1-4)GlcNAc(b1-3)[GlcNAc(b1-6)]Gal(b1-4)GlcNAc
# Procedure, shortened: as §1
# [35] = biological target: Gal(b1-4)GlcNAc(b1-6)[Gal(b1-3)]GalNAc
# Procedure, shortened: as §1
# [36] = biological target: Gal3S(b1-4)Glc
# Procedure, shortened: as §1
# [37] = biological target: Gal6S(b1-4)Glc6S
# Procedure, shortened: as §1
# [38] = biological target: Gal6S(b1-4)GlcNAc6S
# Procedure, shortened: as §1
# [39] = biological target: GalNAc(b1-3)Gal(a1-4)Gal(b1-4)GlcNAc
# Procedure, shortened: as §1
# [40] = biological target: GlcNAc(b1-2)Gal(b1-3)GalNAc
# Procedure, shortened: as §1
# [41] = biological target: GlcNAc(b1-4)Gal(b1-4)GlcNAc
# Procedure, shortened: as §1
# [42] = biological target: Man(a1-2)Man(a1-3)[Man(a1-2)Man(a1-6)]Man(a1-6)[Man(a1-2)Man(a1-2)Man(a1-3)]Man(b1-4)GlcNAc(b1-4)GlcNAc
# Procedure, shortened: as §1
# [43] = biological target: Neu5Ac(a2-3)Gal(b1-3)GalNAc
# Procedure, shortened: as §1
# [44] = biological target: Neu5Ac(a2-3)Gal(b1-4)GlcNAc(b1-2)Man(a1-3)[Neu5Ac(a2-6)Gal(b1-4)GlcNAc(b1-2)Man(a1-6)]Man(b1-4)GlcNAc(b1-4)GlcNAc
# Procedure, shortened: as §1
# [45] = biological target: Neu5Ac(a2-8)Neu5Ac
# Procedure, shortened: as §1
# [46] = biological target: Neu5Ac9Ac(a2-6)Gal(b1-4)GlcNAc
# Procedure, shortened: as §1
# [47] = biological target: Neu5Gc(b2-6)Gal(b1-4)GlcNAc
# Procedure, shortened: as §1
binder,measurement,setting,value
"Mindin (Homo sapiens), Q9BUD6 (protein) MENPSPAAALGKALCALLLATLGAAGQPLGGESICSARALAKYSITFTGKWSQTAFPKQYPLFRPPAQWSSLLGAAHSSDYSMWRKNQYVSNGLRDFAERGEAWALMKEIEAAGEALQSVHEVFSAPAVPSGTGQTSAELEVQRRHSLVSFVVRIVPSPDWFVGVDSLDLCDGDRWREQAALDLYPYDAGTDSGFTFSSPNFATIPQDTVTEITSSSPSHPANSFYYPRLKALPPIARVTLVRLRQSPRAFIPPAPVLPSRDNEIVDSASVPETPLDCEVSLWSSWGLCGGHCGRLGTKSRTRYVRVQPANNGSPCPELEEEAECVPDNCV",glycan array binding signal (z-score),[1],-0.273
same,glycan array binding signal (z-score),[2],-0.186
same,glycan array binding signal (z-score),[3],-0.185
same,glycan array binding signal (z-score),[4],0.005
same,glycan array binding signal (z-score),[5],-0.133
same,glycan array binding signal (z-score),[6],2.81
same,glycan array binding signal (z-score),[7],-0.142
same,glycan array binding signal (z-score),[8],-0.238
same,glycan array binding signal (z-score),[9],0.093
same,glycan array binding signal (z-score),[10],-0.141
same,glycan array binding signal (z-score),[11],-0.279
same,glycan array binding signal (z-score),[12],2.01
same,glycan array binding signal (z-score),[13],1.28
same,glycan array binding signal (z-score),[14],2.02
same,glycan array binding signal (z-score),[15],-0.238
same,glycan array binding signal (z-score),[16],1.34
same,glycan array binding signal (z-score),[17],-0.245
same,glycan array binding signal (z-score),[18],-0.324
same,glycan array binding signal (z-score),[19],-0.085
same,glycan array binding signal (z-score),[20],-0.347
same,glycan array binding signal (z-score),[21],0.188
same,glycan array binding signal (z-score),[22],-0.36
same,glycan array binding signal (z-score),[23],-0.257
same,glycan array binding signal (z-score),[24],-0.295
same,glycan array binding signal (z-score),[25],-0.363
"Langerin CRD (Homo sapiens), Q9UJ71 (protein) QVVSQGWKYFKGNFYYFSLIPKTWYSAEQFCVSRNSHLTSVTSESEQEFLYKTAGGLIYWIGLTKAGMEGDWSWVDDTPFNKVQSVRFWIPGEPNNAGNNEHCGNIKAPSLQAWNDAPCDKTFLFICKRPYVPSEPSAWSHPQFEK",glycan array binding signal (z-score),[1],0.647
same,glycan array binding signal (z-score),[26],0
same,glycan array binding signal (z-score),[27],4.04
same,glycan array binding signal (z-score),[28],-0.623
same,glycan array binding signal (z-score),[29],-0.487
same,glycan array binding signal (z-score),[30],-0.427
same,glycan array binding signal (z-score),[31],-0.488
same,glycan array binding signal (z-score),[32],-0.48
same,glycan array binding signal (z-score),[33],-0.279
same,glycan array binding signal (z-score),[34],0.314
same,glycan array binding signal (z-score),[35],-0.489
same,glycan array binding signal (z-score),[36],-0.325
same,glycan array binding signal (z-score),[37],4.01
same,glycan array binding signal (z-score),[38],6.72
same,glycan array binding signal (z-score),[39],-0.356
same,glycan array binding signal (z-score),[40],4.61
same,glycan array binding signal (z-score),[41],1.57
same,glycan array binding signal (z-score),[19],4.1
same,glycan array binding signal (z-score),[42],-0.352
same,glycan array binding signal (z-score),[43],-0.547
same,glycan array binding signal (z-score),[44],-0.647
same,glycan array binding signal (z-score),[22],-0.693
same,glycan array binding signal (z-score),[45],-0.544
same,glycan array binding signal (z-score),[46],-0.422
same,glycan array binding signal (z-score),[47],-0.263

# — the supplement of paper PMC8728848
